Screen size: about 39,000 compounds; about 3,300 (8.5%) were called active. What follows is part of a selection rich in actives, with near analogues and random picks from the rest.
The molecules below were run on HepG2 (assay: cytotoxicity call (relative viability < 0.9)). Details: 10 µM.

SMILES | cytotoxicity call
C[C@H](CO)N1C[C@H](C)[C@H](CN(C)Cc2ccc(Oc3ccccc3)cc2)Oc2ccc(NC(=O)Nc3cccc4ccccc34)cc2C1=O | active
COc1ccc(C#Cc2cnc3c(c2)C(=O)N([C@@H](C)CO)C[C@H](C)[C@@H](CN(C)C(=O)CN(C)C)O3)cc1 | inactive
C[C@H]1CN([C@@H](C)CO)C(=O)Cc2cc(NC(=O)Nc3ccc(C(F)(F)F)cc3)ccc2O[C@H]1CN(C)Cc1ccc(C(F)(F)F)cc1 | active
CCCN(C)C[C@H]1OCCCC[C@@H](C)Oc2ccc(NC(=O)Nc3ccc(F)cc3)cc2C(=O)N([C@H](C)CO)C[C@@H]1C | inactive
C[C@H](CO)N1C[C@H](C)[C@H](CN(C)CC2CC2)OCCCC[C@H](C)Oc2ccc(NC(=O)Nc3ccc4c(c3)OCO4)cc2C1=O | inactive
C[C@@H]1CN([C@H](C)CO)C(=O)c2cc(NC(=O)Nc3ccccc3)ccc2O[C@@H]1CN(C)Cc1ccc(C(=O)Nc2ccccc2N)cc1 | inactive
COc1ccccc1C(=O)Nc1ccc2c(c1)C(=O)N(C)[C@@H]1CC[C@@H](CC(=O)NCc3ccc(Cl)c(Cl)c3)O[C@@H]1CO2 | active
Nc1cccc2c(=O)[nH][nH]c(=O)c12 | inactive
CN(C)CCCCCCNC(=O)[C@H]1C[C@H]2C(=O)NCC(=O)N2[C@H]1c1cccc(OCCO)c1 | inactive
COc1ccc(S(=O)(=O)Nc2cccc3c2O[C@H](CN(C)C(=O)NC(C)C)[C@@H](C)CN([C@H](C)CO)C3=O)cc1 | inactive
C[C@H]1CCCCO[C@H](CN(C)S(=O)(=O)c2ccc(Cl)cc2)[C@@H](C)CN([C@@H](C)CO)C(=O)c2cc(NS(=O)(=O)c3ccc(F)cc3)ccc2O1 | active
CC(C)CC#Cc1cnc2c(c1)C(=O)N([C@@H](C)CO)C[C@H](C)[C@@H](CN(C)C(=O)CN1CCOCC1)O2 | inactive
C[C@@H]1CN([C@@H](C)CO)C(=O)c2cc(N(C)C)ccc2O[C@@H](C)CCCCO[C@H]1CN(C)Cc1ccc(C(F)(F)F)cc1 | inactive
C[C@H]1CN([C@@H](C)CO)C(=O)c2cc(C#Cc3cccnc3)cnc2O[C@H]1CN(C)S(=O)(=O)c1ccccc1F | inactive
C[C@H]1CN([C@@H](C)CO)C(=O)c2cc(NS(=O)(=O)c3cn(C)cn3)ccc2O[C@H]1CN(C)Cc1ccccc1 | inactive
CO[C@H]1CN(C)C(=O)c2cc(NC(=O)C3CCOCC3)ccc2OC[C@@H](C)N(Cc2cccnc2)C[C@@H]1C | inactive
O=C(O)Cc1ccc(CO)cc1 | inactive
CC(C)NC(=O)Nc1ccc2c(c1)C(=O)N(C)[C@@H]1CC[C@@H](CC(=O)NCc3ccc(F)cc3)O[C@@H]1CO2 | inactive
C[C@@H]1CN([C@@H](C)CO)C(=O)Cc2cc(NC(=O)Nc3ccc4c(c3)OCO4)ccc2O[C@H]1CN(C)Cc1ccc(-c2ccccc2)cc1 | active
C[C@@H]1CCCCO[C@@H](CN(C)C(=O)Nc2cccc3ccccc23)[C@@H](C)CN([C@@H](C)CO)C(=O)c2cc(N(C)C)ccc2O1 | inactive
Cc1noc(C)c1NC(=O)Nc1ccc2c(c1)CC(=O)N([C@H](C)CO)C[C@@H](C)[C@H](CN(C)Cc1ccc(-c3ccccc3)cc1)O2 | inactive

SMILES | cytotoxicity call
C[C@@H]1CN([C@H](C)CO)C(=O)c2cc(C3=CCCCC3)cnc2O[C@H]1CN(C)C(=O)CN1CCOCC1 | active
C[C@@H]1CCCCO[C@@H](CN(C)Cc2ccccc2)[C@@H](C)CN([C@@H](C)CO)C(=O)c2cc(NC(=O)Cc3ccccc3)ccc2O1 | inactive
COc1ccc(S(=O)(=O)N(C)C[C@H]2OCCCC[C@@H](C)Oc3ccc(NC(=O)Nc4cccc5ccccc45)cc3C(=O)N([C@H](C)CO)C[C@H]2C)cc1 | inactive
C/C=C/c1cnc2c(c1)C(=O)N([C@H](C)CO)C[C@@H](C)[C@@H](CN(C)S(=O)(=O)c1ccc(OC)cc1)O2 | inactive
C[C@@H]1CN([C@@H](C)CO)C(=O)Cc2cc(N(C)C)ccc2O[C@H]1CN(C)S(=O)(=O)c1ccc(Cl)cc1 | inactive
CCn1cc(-c2ccnc3[nH]c(-c4cccc(CN(C)C)c4)cc23)c(-c2ccc(NC(=O)N(C)C)cc2)n1 | active
O=C(O[C@@H]1O[C@@H]2COC(=O)c3cc(Oc4c(C(=O)O)cc(O)c(O)c4O)c(O)c(O)c3-c3c(cc(O)c(O)c3O)C(=O)O[C@H]2[C@H](OC(=O)c2cc(O)c(O)c(O)c2)[C@H]1OC(=O)c1cc(O)c(O)c(O)c1)c1cc(O)c(O)c(O)c1 | inactive
O=C(C[C@@H]1C[C@H]2c3cc(NC(=O)Nc4ccc(C(F)(F)F)cc4)ccc3O[C@H]2[C@@H](CO)O1)NCCc1ccccc1 | inactive
COc1ccc(NC(=O)N(C)C[C@@H]2OCCCC[C@H](C)Oc3ccc(NS(=O)(=O)c4cccs4)cc3C(=O)N([C@@H](C)CO)C[C@@H]2C)cc1 | inactive
C[C@H]1CN([C@@H](C)CO)S(=O)(=O)c2ccc(-c3cccc(C#N)c3)cc2O[C@H]1CN(C)C(=O)c1ccncc1 | inactive
O=C(C[C@@H]1C[C@H]2c3cc(NC(=O)NC4CCCC4)ccc3O[C@H]2[C@@H](CO)O1)NCc1ccc(Oc2ccccc2)cc1 | inactive
C[C@@H]1CN([C@H](C)CO)S(=O)(=O)c2ccc(C#Cc3ccccc3F)cc2O[C@@H]1CN(C)CC1CCOCC1 | inactive
N[C@@H](Cn1ccc(=O)n(Cc2ccccc2C(=O)O)c1=O)C(=O)O | inactive
COc1ccc(NC(=O)Nc2ccc3c(c2)C(=O)N([C@@H](C)CO)C[C@H](C)[C@H](CN(C)C(=O)Nc2ccc(C(F)(F)F)cc2)OCCCC[C@H](C)O3)cc1 | inactive
COc1ccc(-c2csc(C(C#N)=C3CCCCC3)n2)cc1 | inactive
Cc1ccc(S(=O)(=O)Nc2ccc3c(c2)C(=O)N([C@H](C)CO)C[C@@H](C)[C@H](CN(C)C(=O)c2ccccc2)OCCCC[C@@H](C)O3)cc1 | inactive
C[C@@H]1CN([C@@H](C)CO)C(=O)c2cccc(NC(=O)c3ccncc3)c2O[C@@H]1CN(C)Cc1ccncc1 | inactive
C[C@@H]1CCCCO[C@@H](CN(C)C(=O)Nc2ccc(C(F)(F)F)cc2)[C@H](C)CN([C@@H](C)CO)C(=O)c2cc(NS(=O)(=O)c3ccccc3)ccc2O1 | inactive
CC(C)CC#Cc1ccc2c(c1)O[C@@H](CN(C)C(=O)c1cccnc1)[C@@H](C)CN([C@H](C)CO)S2(=O)=O | inactive
COc1ccc(S(=O)(=O)Nc2ccc3c(c2)C(=O)N([C@@H](C)CO)C[C@H](C)[C@@H](CN(C)Cc2ccc(Cl)c(Cl)c2)OCCCC[C@@H](C)O3)cc1 | active
O=C(NCC(O)CO)c1c(I)c(C(=O)NCC(O)CO)c(I)c(N(CCO)C(=O)CO)c1I (stereo unspecified) | active

SMILES | cytotoxicity call
C[C@H]1CN([C@@H](C)CO)C(=O)c2cc(NC(=O)Cc3ccccc3)ccc2O[C@@H]1CN(C)Cc1ccc(-c2ccccc2)cc1 | active
O=C(CN1CCOC1=O)N1CCC2(CCC(=O)N(CCCn3ccnc3)C2)CC1 | inactive
COc1ccc2c3c(n(c2c1)C)[C@H](CO)N(C[C@]13CCN(CC1)Cc1ccccc1F)C(=O)Nc1ccc(cc1)F | inactive
C[C@H]1CN([C@@H](C)CO)C(=O)c2cccc(NC(=O)c3ccc(-c4nccs4)cc3)c2O[C@@H]1CN(C)Cc1ccc(C(F)(F)F)cc1 | active
C[C@@H]1CN([C@H](C)CO)S(=O)(=O)c2ccc(C#Cc3ccc(F)cc3)cc2O[C@@H]1CN(C)S(=O)(=O)c1ccc(F)cc1 | inactive
C[C@@H]1CN([C@H](C)CO)C(=O)c2cc(NS(=O)(=O)c3ccccc3)ccc2O[C@H]1CN(C)C(=O)Nc1cccc2ccccc12 | inactive
Cc1ccc(S[C@]2(C(=O)NC3CC3)CC(=O)N(Cc3ccccc3C(F)(F)F)[C@@H]2c2ccc(CO)cc2)cc1 | inactive
C[C@H](CO)N1C[C@H](C)[C@@H](CN(C)Cc2ccc(Oc3ccccc3)cc2)Oc2c(NC(=O)c3nc4ccccc4s3)cccc2C1=O | active
C[C@@H]1CCCCO[C@@H](CN(C)Cc2ccccc2)[C@H](C)CN([C@@H](C)CO)C(=O)c2cc(NC(=O)Nc3ccc(C(F)(F)F)cc3)ccc2O1 | active
CC(C)(C(=O)O)c1ccc([C@@H](O)CCCN2CCC(C(O)(c3ccccc3)c3ccccc3)CC2)cc1 | inactive
C[C@@H]1CN([C@H](C)CO)C(=O)Cc2cc(NC(=O)Cc3ccccc3)ccc2O[C@@H]1CN(C)S(=O)(=O)c1ccccc1 | inactive
COc1ccc(S(=O)(=O)Nc2ccc3c(c2)C(=O)N([C@@H](C)CO)C[C@@H](C)[C@@H](CN(C)Cc2ccc(C(F)(F)F)cc2)OCCCC[C@H](C)O3)cc1 | inactive
C[C@@H]1CN([C@@H](C)CO)C(=O)c2cc(NS(C)(=O)=O)ccc2O[C@H]1CN(C)C(=O)Nc1ccc2c(c1)OCO2 | inactive
NCc1cccc2c1OCC2 | inactive
C[C@H](CO)N1C[C@H](C)[C@@H](CN(C)C(=O)Nc2ccccc2)Oc2ccc(NC(=O)Nc3cccc4ccccc34)cc2C1=O | inactive
COc1ccc([Si](C)(C)[C@H]2[C@H](CCOC(=O)NCCCCCC(=O)NO)O[C@@]3(C(=O)N(Cc4ccccc4)c4ccc(I)cc43)[C@@H]2C)cc1 | inactive
C[C@@H]1CCCCO[C@H](CN(C)Cc2ccccc2)[C@H](C)CN([C@@H](C)CO)C(=O)c2cc(NC(=O)Nc3ccccc3)ccc2O1 | inactive
COc1ccc(-c2cc(=O)c3c(O)cc(O)cc3o2)cc1 | active
C[C@H](CO)N1C[C@H](C)[C@@H](CN(C)Cc2ccc(-c3ccccc3)cc2)Oc2c(NS(=O)(=O)c3ccc(F)cc3)cccc2C1=O | active
COc1ccc2c3c([nH]c2c1)[C@H](CO)N(C[C@]13CCN(CC1)CC1CCCC1)C(=O)Nc1cccc(c1)F | active
CCCNS(=O)(=O)c1c[nH]c(C(=O)OC)c1 | inactive

From the antibiotic and cytotoxicity screens of Wong et al. (2023)
